Bioassay records from PubChem.
G9a inh – blocks human histone lysine methyltransferase G9a. Q96KQ7. G9a H3K9 monomethylation, AlphaScreen, 2 h. Potency, µM (top dose mostly 102 µM), without a hit: at the highest dose activity, negative = inhibition, actives largely listed as inhibitors. actives 8.8% (n = 350,000). AID 504332; note: % is set by controls: 0 for no effect and ±100 for the full control effect; nearly all actives have a fitted effect of over 75% in size
Target sequence (Q96KQ7 913-1193 limits assumed): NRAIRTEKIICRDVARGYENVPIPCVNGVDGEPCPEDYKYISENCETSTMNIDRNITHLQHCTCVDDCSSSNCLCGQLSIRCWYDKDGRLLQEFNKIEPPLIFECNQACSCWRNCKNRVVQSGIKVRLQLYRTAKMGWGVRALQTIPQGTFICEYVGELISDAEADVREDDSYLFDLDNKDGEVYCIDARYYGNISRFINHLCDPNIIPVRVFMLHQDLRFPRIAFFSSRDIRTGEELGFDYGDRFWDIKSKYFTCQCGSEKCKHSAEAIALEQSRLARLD
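Signal arises when biotinylated H3K9 peptide, once monomethylated, bridges streptavidin donor and antibody-captured acceptor beads. Enzyme at 20 nM was preincubated 15 min with test compounds; peptide 500 nM and SAM 20 uM then reacted for 2 h.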
BAZ2B block – inhibitors of human BAZ2B bromodomain; actives 4.4% (n = 360,000); AlphaScreen BAZ2B-H3K14Ac peptide displacement; Potency, µM (titrated, usually from 114 µM), without a hit: at the top dose activity change, negative = inhibition, usual class: inhibitors; Q9UIF8; AID 504333; note: % is set by controls: 0 for no effect and ±100 for the full control effect; nearly all actives have a fitted effect of over 60% in size
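Complex of BAZ2B and biotin-H3K14Ac (50 nM apiece) forms over 30 min at RT, then faces library compounds up to 110 uM for another 30 min; AlphaScreen beads added, 20 min dark incubation, luminescence read.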
Sfp PPTase inh – blocks B. subtilis Sfp PPTase activity; Potency, µM, inactives show largest response in the series, negative = inhibition, usual class: inhibitors; actives 3.5% (n = 310,000); Q9F4F7; AID 1490; Biochemical Sfp PPTase activity, qHTS;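 note: the enzyme is Sfp with the accession as filed and its product quenches rhodamine fluorescence; 0% = enzyme reaction without inhibitor and -100% = no enzyme wells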
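Fluorescence-quenching assay: 15 nM Sfp-PPTase preincubated 15 min at room temperature with compound, then 5 uM rhodamine-CoA and 12.5 uM BHQ-2-labelled YbbR peptide added. Fluorescence (ex 525/em 598 nm) read at start and after 30 min; difference gives rate.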
TDP1 block – TDP1 (human) enzyme inhibition. AID 485290. actives 0.28% (n = 350,000). recombinant TDP1, AlphaScreen DNA substrate cleavage. Potency, µM (series often up to 130 µM), inactives show at the top dose activity change, negative = inhibition, actives largely listed as inhibitors. Q9NUW8; note: % is set by controls: 0 for no effect and ±100 for the full control effect; nearly all actives have a fitted effect of over 40% in size
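Steps: enzyme plus compound, 15 min RT; add biotin/phosphotyrosine-FITC oligonucleotide (15 nM final), react 5 min; add donor/acceptor beads (10 ug/ml final), 10 min; read AlphaScreen. Tdp1 at 1 nM final.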
HP1b chromo inh – blocks HP1-beta chromodomain binding to methylated histone tails; P83916; AlphaScreen HP1-beta / biotin-H3K9me3 peptide binding; Potency, µM (doses to about 114 µM), for inactives: at the top dose activity change, negative = inhibition, actives largely listed as inhibitors; actives 0.56% (n = 390,000); AID 540317; note: nearly all actives have a fitted effect of over 70% in size
Target sequence (P83916 whole entry, looked up): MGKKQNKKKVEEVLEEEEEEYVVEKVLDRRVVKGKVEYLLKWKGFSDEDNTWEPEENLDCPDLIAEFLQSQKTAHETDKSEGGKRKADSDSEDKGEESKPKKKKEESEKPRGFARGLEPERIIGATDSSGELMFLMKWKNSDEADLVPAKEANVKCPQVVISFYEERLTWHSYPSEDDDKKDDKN
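AlphaScreen: HP1-beta (50 nM) preformed 30 min with biotin-H3(1-18)K9me3 peptide (50 nM) in PBS pH 7.4, 0.01% Tween-20. Compound added for 30 min at RT, then streptavidin donor/nickel chelate acceptor beads (10 ug/mL) for 30 min.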
JMJD2A Tudor inh – inhibitors of human JMJD2A Tudor domain | Potency, µM (top dose mostly 114 µM), for the others: at the highest dose activity change, negative = inhibition, usual class: inhibitors | actives 4.4% (n = 390,000) | O75164 | AID 504339 | AlphaScreen JMJD2A-Tudor / H3K4me3 peptide binding; note: % is set by controls: 0 for no effect and ±100 for the full control effect; nearly all actives have a fitted effect of over 50% in size
* marks the source's active call; other numbers are inactive results; ? = inconclusive; · = no result given; ! = a repeat was not active; [ ] = remark or other dose. Shown are actives, neighbours in structure and some others; about 12% of the full set was active somewhere. Calls come from the whole dose curve; as a rule, active = well fitted curve in the direction sought with a large enough effect; inconclusive = small, poorly fitted or top-dose-only effect, or another doubt; inactive = no such curve, though single readings can be large; an effect the other way counts as inactive or inconclusive. Potency is the fitted concentration of half-maximal effect.

SMILES	G9a inh	BAZ2B block	Sfp PPTase inh	TDP1 block	HP1b chromo inh	JMJD2A Tudor inh
CCOc1ccc(CN2CCc3nc(N4CCN(c5ccccn5)CC4)ncc3C2)cc1OC	?	79µM*	·	-6%	17%	89µM*
COc1cccc(C(=O)NCc2n[nH]c(=S)n2-c2cccc(C)c2)c1	?	-21%	0%	-8%	29%	18µM*
CCc1nc2sc3c(=O)[nH]cnc3c2c2c1CSC(C)(C)C2	2.2µM*	?	45µM*	?	16%	-33%
O=C(Cc1ccccc1)Nc1nccs1	24%	-21%	0%	·	29%	1%
C/C(=N\N1C(=O)CSC1=S)c1ccc(Br)cc1	40µM*	?	?	·	-24%	-31%
CC(C)(C)C(=O)[C@H]1[C@H](c2ccccc2)[C@@]2(N=C(c3ccccc3)OC2=O)C2c3ccccc3C=NN21 (some centres undefined)	79µM*	-3%[57.1 µM]	3%	2%	-5%	?
COc1ccc(S(=O)(=O)NC2(C(F)(F)F)NC(=O)N(CCc3ccc(OC)c(OC)c3)C2=O)cc1 (centres undefined)	50µM*!	-17%	13%	2%	27%	-10%
CCN(CC)Cc1c(O)ccc2c1O/C(=C\C=C\c1ccccc1)C2=O	?	-26%	4%	·	53%	-1%[11.4 µM]
COc1ccc(-n2c(Cc3cccn3C)nnc2SCC(=O)N2CCOCC2)cc1	71µM*	-6%	2%	5%	27%	-25%
C=CCOc1ccc(/C=N/Nc2ccccn2)cc1OC	15%	-5%	?	11%	29%	-7%
Cc1cccc(C(=O)NCCCNC(=O)c2cccc(C)c2)c1	21%	-18%	?	·	5%	-2%
O=C1c2c(O)cc(O)cc2O[C@H](c2ccc(O)c(O)c2)C1O (some centres undefined)	·	·	-22%	4%	·	·
Cc1cc(NC(=O)c2cc([N+](=O)[O-])cc([N+](=O)[O-])c2C)no1	·	?	79µM*	5%	10%	-26%
Cc1c(-c2ccc(Cl)cc2)[n+](=O)c(-c2ccccc2)cn1[O-]	0%	-12%	17%	5%	43%	5%
Cc1ccc(-n2c(C)cc(C(=O)Cn3nc(C(=O)O)c4ccccc4c3=O)c2C)cc1	79µM*	-10%	-3%	5%	-20%	?
Clc1ccccc1-c1nn2c(Cn3cnc4ccccc43)nnc2s1	2.8µM*	-8%	45µM*	4%	?	-18%
CC1CCCc2sc3nc(SCC(=O)c4ccc(Br)cc4)nc(N)c3c21 (centres undefined)	?	-19%	·	·	30%	-11%
Cc1cc(OCc2cccc(Cl)c2)c(C)cc1CN1CCOCC1	·	16%	-3%	-8%	113%	30%
N#C/C(=C(/O)CN1CCOCC1)c1nc(-c2ccccc2)cs1	-20%[59 µM]	?	-21%	2%	13%	?
Cc1ccc(C(=O)OCC(=O)NC(C)c2ccccc2)cc1C (centres undefined)	·	·	·	0%	19%	-6%
CCOC(=O)c1c(NC(=O)c2nc(SCC)ncc2Cl)sc2c1CCCC2	6%[59 µM]	-3%	·	-7%	26%	-16%
COc1cccc(CNC(=O)Cc2ccc(S(=O)(=O)N3CCOCC3)s2)c1	-7%	12%	·	1%	19%	-7%
O=C(/C=C/c1ccccc1)NC(=O)c1ccccc1O	?	79µM*	12%	?	24%	?
CCn1c(-c2cc(C3CC3)nc3ccccc23)n[nH]c1=S	2.2µM*	-32%	-8%	5%	21%	50µM*
O=C(CN1CCN(c2ccc(O)cc2)CC1)Nc1ccc2c(c1)OCCO2	7.9µM*	-33%	10µM*	1%	?	79µM*
COc1ccc(C2N(c3ccc(Cl)cc3)N=C(C(C)=O)N(C)N2C(C)=O)cc1 (centres undefined)	28µM*	?	-4%	8%	-11%	?
CC(C)CN1C(=O)c2ccc(C(=O)Nc3ccc(O)cc3C(=O)O)cc2C1=O	?	?	7%	·	-6%	-25%
